The values below come from article PMC8384837, “Expanding the binding specificity for RNA recognition by a PUF domain”.

Substitutions are numbered along the chain they refer to.

Test in all cases: yeast three-hybrid, YBZ-1, SC-Leu-His + 0.5 mM 3-AT, 4 days
What all share (conditions): tags: N-Gal4 AD-HA kept; label: inside an RPR1-promoter hybrid RNA with tandem MS2 sites; ssRNA

One experiment deals with PUM1 PUF domain R5-TGR (Homo sapiens, UniProt Q14671 828-1176, C1007T;R1008G;Q1011R). The method in brief:
(§1)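 Pumilio-1 PUF domain libraries, randomized at the three base-contacting residues of each repeat, were co-expressed with matching RNA elements from a centromeric plasmid in strain YBZ-1, which carries a LexA–MS2 coat fusion and a HIS3 reporter. Transformants grew for four days on SC-Leu (input) or on SC-Leu-His + 0.5 mM 3-AT (selection), and the repeat regions were PCR-amplified and Illumina-sequenced. The interaction score is the log change in variant frequency from input to selection. That logarithm is base 2, with a pseudocount of 1 where a variant was absent.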

The target in a further experiment is PUM1 PUF domain R5-KRN (Homo sapiens, UniProt Q14671 828-1176, C1007K;Q1011N). In short, it runs like this: as §1
In the next experiment the target is PUM1 PUF domain R5-STR (Homo sapiens, UniProt Q14671 828-1176, C1007S;R1008T;Q1011R). The method in brief: as §1
The target of a further experiment is PUM1 PUF domain R5-MRD (Homo sapiens, UniProt Q14671 828-1176, C1007M;Q1011D). The method in brief: as §1
Another experiment deals with T1, PUM1 PUF domain R6-SYR (Homo sapiens, UniProt Q14671 828-1176, N1043S;Q1047R).
T1 sequence: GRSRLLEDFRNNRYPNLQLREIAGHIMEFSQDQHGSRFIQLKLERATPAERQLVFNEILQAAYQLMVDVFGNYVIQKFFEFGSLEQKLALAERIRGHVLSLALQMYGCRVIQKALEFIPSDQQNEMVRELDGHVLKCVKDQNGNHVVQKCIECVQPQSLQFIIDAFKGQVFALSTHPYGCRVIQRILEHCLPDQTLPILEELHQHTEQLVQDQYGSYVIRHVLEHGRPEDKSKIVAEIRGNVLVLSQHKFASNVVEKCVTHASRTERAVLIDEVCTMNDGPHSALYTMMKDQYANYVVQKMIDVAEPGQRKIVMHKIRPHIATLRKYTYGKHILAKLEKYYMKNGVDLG
In short, it runs like this: as §1

A further experiment concerns the target PUM1 PUF domain R5-LYL (Homo sapiens, UniProt Q14671 828-1176, C1007L;R1008Y;Q1011L). In short, it runs like this:
as §1

For the next experiment, the target named is PUM1 PUF domain R2-LWL (Homo sapiens, UniProt Q14671 828-1176, N899L;Y900W;Q903L). The method in brief: as §1
The next experiment has as its target PUM1 PUF domain R8-QYG (Homo sapiens, UniProt Q14671 828-1176, N1122Q;Q1126G). The method in brief: as §1
The target of a further experiment is PUM1 PUF domain R5-AFF (Homo sapiens, UniProt Q14671 828-1176, C1007A;R1008F;Q1011F). In short, it runs like this:
as §1

The next experiment concerns the target PUM1 PUF domain R1-RFC (Homo sapiens, UniProt Q14671 828-1176, S863R;R864F;Q867C). In short, it runs like this: as §1
The next experiment addresses PUM1 PUF domain R1-MWR (Homo sapiens, UniProt Q14671 828-1176, S863M;R864W;Q867R). In short, it runs like this:
as §1

The next experiment deals with PUM1 PUF domain R1-KWC (Homo sapiens, UniProt Q14671 828-1176, S863K;R864W;Q867C). In short, it runs like this: as §1
A further experiment concerns the target T2, PUM1 PUF domain R6-YRI (Homo sapiens, UniProt Q14671 828-1176, N1043Y;Y1044R;Q1047I).
T2 sequence: T1 sequence with S216Y, Y217R, R220I
The method in brief: as §1

A further experiment deals with T3, PUM1 PUF domain R6-KWG (Homo sapiens, UniProt Q14671 828-1176, N1043K;Y1044W;Q1047G).
T3 sequence: T1 sequence with S216K, Y217W, R220G
The method in brief:
as §1

The next experiment addresses PUM1 PUF domain R4-MNA (Homo sapiens, UniProt Q14671 828-1176, N971M;H972N;Q975A). The method in brief: as §1
A further experiment deals with PUM1 PUF domain R3-FRA (Homo sapiens, UniProt Q14671 828-1176, C935F;Q939A). In short, it runs like this: as §1
A further experiment deals with PUM1 PUF domain R3-PHL (Homo sapiens, UniProt Q14671 828-1176, C935P;R936H;Q939L). In short, it runs like this: as §1
For the next experiment, the target named is PUM1 PUF domain R2-KRA (Homo sapiens, UniProt Q14671 828-1176, N899K;Y900R;Q903A). The method in brief: as §1

As for “GGCUAGAACUAGUGGAUCCCCCGGCGCCCGGCGGCUCGAGCCCGGGUAAGUGUCAAUAGUCUGCAUGCCGCCGGGCGCCAUGCCUGCAGGUCGACUCUAGAAAACAUG”, the figures for the binding signal in the experiment with PUM1 PUF domain R5-TGR, in the experiment with PUM1 PUF domain R5-KRN and in the experiment with PUM1 PUF domain R5-STR were 5.8 log2 enrichment (interaction score), 4.24 log2 enrichment (interaction score) and 5.88 log2 enrichment (interaction score), respectively. For “GGCUAGAACUAGUGGAUCCCCCGGCGCCCGGCGGCUCGAGCCCGGGUAAGUGUAAAUAGUCUGCAUGCCGCCGGGCGCCAUGCCUGCAGGUCGACUCUAGAAAACAUG”, the binding signal is 2.65 log2 enrichment (interaction score) with PUM1 PUF domain R5-MRD; 6.46 log2 enrichment (interaction score) in the experiment with PUM1 PUF domain R6-SYR; 2.85 log2 enrichment (interaction score) with PUM1 PUF domain R5-LYL; 1.87 log2 enrichment (interaction score) with PUM1 PUF domain R2-LWL; 3.24 log2 enrichment (interaction score) in the experiment with PUM1 PUF domain R8-QYG; 1.08 log2 enrichment (interaction score) with PUM1 PUF domain R5-STR. Also, the binding signal with PUM1 PUF domain R5-AFF was 2.83 log2 enrichment (interaction score). With “GGCUAGAACUAGUGGAUCCCCCGGCGCCCGGCGGCUCGAGCCCGGGUAAGUGUUAAUAGUCUGCAUGCCGCCGGGCGCCAUGCCUGCAGGUCGACUCUAGAAAACAUG”, in the experiment with PUM1 PUF domain R5-MRD, the binding signal is 2.48 log2 enrichment (interaction score). With “GGCUAGAACUAGUGGAUCCCCCGGCGCCCGGCGGCUCGAGCCCGGGUAAGUGUAAAUCGUCUGCAUGCCGCCGGGCGCCAUGCCUGCAGGUCGACUCUAGAAAACAUG”, the binding signal with PUM1 PUF domain R1-RFC was 3.46 log2 enrichment (interaction score); in the experiment with PUM1 PUF domain R1-MWR, 3.03 log2 enrichment (interaction score). Consider “GGCUAGAACUAGUGGAUCCCCCGGCGCCCGGCGGCUCGAGCCCGGGUAAGUGUAAAUUGUCUGCAUGCCGCCGGGCGCCAUGCCUGCAGGUCGACUCUAGAAAACAUG”, for which the binding signal with PUM1 PUF domain R1-KWC was 3.86 log2 enrichment (interaction score); in the experiment with PUM1 PUF domain R1-MWR it was 3.06 log2 enrichment (interaction score). On to “GGCUAGAACUAGUGGAUCCCCCGGCGCCCGGCGGCUCGAGCCCGGGUAAGUGAAAAUAGUCUGCAUGCCGCCGGGCGCCAUGCCUGCAGGUCGACUCUAGAAAACAUG”, for which the binding signal is 3.61 log2 enrichment (interaction score) with PUM1 PUF domain R6-YRI and 5.8 log2 enrichment (interaction score) with PUM1 PUF domain R6-KWG. On to “GGCUAGAACUAGUGGAUCCCCCGGCGCCCGGCGGCUCGAGCCCGGGUAAGUGCAAAUAGUCUGCAUGCCGCCGGGCGCCAUGCCUGCAGGUCGACUCUAGAAAACAUG”, for which the binding signal with PUM1 PUF domain R6-SYR is 6.87 log2 enrichment (interaction score). Consider “GGCUAGAACUAGUGGAUCCCCCGGCGCCCGGCGGCUCGAGCCCGGGUAAGUGUAUAUAGUCUGCAUGCCGCCGGGCGCCAUGCCUGCAGGUCGACUCUAGAAAACAUG”, for which the binding signal in the experiment with PUM1 PUF domain R4-MNA was 4.12 log2 enrichment (interaction score). Consider “GGCUAGAACUAGUGGAUCCCCCGGCGCCCGGCGGCUCGAGCCCGGGUAAGUGUAAGUAGUCUGCAUGCCGCCGGGCGCCAUGCCUGCAGGUCGACUCUAGAAAACAUG”, for which, in the experiment with PUM1 PUF domain R3-FRA, the binding signal is 5.49 log2 enrichment (interaction score).

As for “GGCUAGAACUAGUGGAUCCCCCGGCGCCCGGCGGCUCGAGCCCGGGUAAGUGUAAUUAGUCUGCAUGCCGCCGGGCGCCAUGCCUGCAGGUCGACUCUAGAAAACAUG”, the binding signal is 1.3 log2 enrichment (interaction score) with PUM1 PUF domain R3-FRA and 4.16 log2 enrichment (interaction score) with PUM1 PUF domain R3-PHL.

With “GGCUAGAACUAGUGGAUCCCCCGGCGCCCGGCGGCUCGAGCCCGGGUAAGUGUAAAAAGUCUGCAUGCCGCCGGGCGCCAUGCCUGCAGGUCGACUCUAGAAAACAUG”, the binding signal with PUM1 PUF domain R2-LWL is 6.07 log2 enrichment (interaction score). Regarding “GGCUAGAACUAGUGGAUCCCCCGGCGCCCGGCGGCUCGAGCCCGGGUAAGCGUAAAUAGUCUGCAUGCCGCCGGGCGCCAUGCCUGCAGGUCGACUCUAGAAAACAUG”, the binding signal in the experiment with PUM1 PUF domain R8-QYG was 3.1 log2 enrichment (interaction score). As to “GGCUAGAACUAGUGGAUCCCCCGGCGCCCGGCGGCUCGAGCCCGGGUAAGUGUAAAGAGUCUGCAUGCCGCCGGGCGCCAUGCCUGCAGGUCGACUCUAGAAAACAUG”, in the experiment with PUM1 PUF domain R2-KRA, the binding signal is 4.63 log2 enrichment (interaction score).
